IMPase Li cell = qHTS Assay for Identifying the Cell-Membrane Permeable IMPase Inhibitors: Potentiation with Lithium | Potency, µM (titrated, usually from 59.4 µM), inactives show top-dose activity, negative = IMPase inhibition, usual class: inhibitors | CHO-M1 cells, IP1 TR-FRET (IP-One), carbachol + lithium | AID 1457, 2008 | 210,000 compounds, 0.35% hits; active = well fitted curve in the direction sought with a large enough effect; inconclusive = small, poorly fitted or top-dose-only effect, or another doubt; inactive = no such curve, though single readings can be large; an effect the other way counts as inactive or inconclusive;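 also: IP1 builds up when IMPase is blocked and the TR-FRET signal falls; potency is read from the fitted curve at half-maximal effect; plate controls were basal vehicle for no effect and high inhibitor control for full effect; nearly all actives have a fitted effect of over 50% in size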
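Test compounds were applied to CHO-M1 cells previously cultured for 16–30 h at 2000 per well. A small lithium amount accompanied them; after 30 min at 37C, IP1 was quantified by TR-FRET.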
Luc counter = Counterscreen for Luciferase (Kinase-Glo TM) Inhibition; Kinase-Glo luciferase, ATP luminescence, 8 min; Luciferin 4-monooxygenase (Photuris pensylvanica), Q27757; AID 1379, 2008; Potency, µM (top dose mostly 38.3 µM), inactives show top-dose activity change, negative = inhibition, hits mostly inhibitors; 200,000 compounds, 0.28% hits; active = well fitted curve in the direction sought with a large enough effect; inconclusive = small, poorly fitted or top-dose-only effect, or another doubt; inactive = no such curve, though single readings can be large; an effect the other way counts as inactive or inconclusive; also: potency is read from the fitted curve at half-maximal effect; % is scaled to controls: 0 for no effect and ±100 for the full control effect; nearly all actives have a fitted effect of over 60% in size
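Kinase-Glo luciferase light output from ATP and luciferin was measured with 10 uM ATP, within the enzyme's linear range. Buffer: 50 mM imidazole pH 7.2, 50 mM KCl, 7 mM MgCl2, 0.01% Tween 20, 0.05% BSA; luminescence read after 8 min at ambient temperature.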
ALDH1A1 inh = qHTS Assay for Inhibitors of Aldehyde Dehydrogenase 1 (ALDH1A1); Aldehyde dehydrogenase 1A1 (Homo sapiens), P00352; Purified ALDH1A1, NADH fluorescence, propionaldehyde substrate; Potency, µM (doses to about 75.3 µM), inactives show top-dose activity, negative = inhibition, hits mostly inhibitors; 220,000 compounds, 7.3% hits; AID 1030, 2008;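 also: potency is read from the fitted curve at half-maximal effect; plate controls were no enzyme wells and a reference inhibitor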
Target sequence (P00352 whole entry, looked up): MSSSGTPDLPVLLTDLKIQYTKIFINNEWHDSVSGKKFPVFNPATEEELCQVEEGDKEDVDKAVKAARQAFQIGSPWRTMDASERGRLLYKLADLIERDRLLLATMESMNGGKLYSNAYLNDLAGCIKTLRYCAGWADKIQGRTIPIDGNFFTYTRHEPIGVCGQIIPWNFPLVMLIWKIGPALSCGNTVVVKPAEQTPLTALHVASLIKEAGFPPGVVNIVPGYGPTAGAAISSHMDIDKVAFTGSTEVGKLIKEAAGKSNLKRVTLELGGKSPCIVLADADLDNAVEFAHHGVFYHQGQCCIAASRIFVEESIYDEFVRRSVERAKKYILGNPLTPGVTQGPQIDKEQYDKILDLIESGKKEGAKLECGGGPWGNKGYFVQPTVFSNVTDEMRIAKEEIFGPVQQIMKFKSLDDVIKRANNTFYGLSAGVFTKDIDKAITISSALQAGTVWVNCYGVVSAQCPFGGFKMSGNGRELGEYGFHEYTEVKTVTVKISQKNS
HPGD inh = qHTS Assay for Inhibitors of HPGD (15-Hydroxyprostaglandin Dehydrogenase); 15-hydroxyprostaglandin dehydrogenase [NAD(+)] (Homo sapiens), P15428; purified HPGD, NADH fluorescence kinetic, PGE2 substrate; Potency, µM, for the others: at the highest dose activity change, negative = inhibition, most hits filed as inhibitors; 150,000 compounds, 4.3% hits; AID 894, 2007; also: potency is read from the fitted curve at half-maximal effect; % is scaled to controls: 0 for no effect and ±100 for the full control effect
Target sequence (P15428 whole entry, looked up): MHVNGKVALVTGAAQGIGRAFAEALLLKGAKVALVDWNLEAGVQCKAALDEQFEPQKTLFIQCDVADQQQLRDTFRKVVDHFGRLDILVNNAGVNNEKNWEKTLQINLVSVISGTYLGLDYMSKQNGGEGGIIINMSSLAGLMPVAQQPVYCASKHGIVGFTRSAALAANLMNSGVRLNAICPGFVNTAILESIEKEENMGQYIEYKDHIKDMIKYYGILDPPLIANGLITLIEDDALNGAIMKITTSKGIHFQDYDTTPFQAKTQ
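NADH formation kinetics: reaction with 30 uM PGE2 and 1 mM NAD+ (final), 20 nM enzyme, Tris-HCl pH 8 with Tween 20, after 15 min compound preincubation at room temperature. Fluorescence change, last versus first of five reads.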
LMNA splice mod = qHTS Assay for Modulators of Lamin A Splicing. 200,000 compounds, 0.01% hits. HeLa LMNA splicing GFP/RFP minigene ratio, 48 h. Potency, µM (titrated, usually from 46.1 µM), for the others: at the top dose ratio change, negative = inhibition, usual class: inhibitors; active = well fitted inhibition curve with a large enough effect in the signal ratio, with a control signal flat, not every such curve was filed as active; inconclusive = small, poorly fitted or top-dose-only effect, or effect the other way, or a change in a side signal; the % refers to the signal ratio; also: potency is read from the fitted curve at half-maximal effect; % is scaled to controls: 0 for no effect and ±100 for the full control effect
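S3 HeLa stable clones carrying a lamin A-EGFP splicing minigene plus DsRed2 were seeded at 600 cells/well in Opti-MEM with 2% FBS, pin-dosed and incubated 48 h at 37°C. Acumen cytometry (488 nm) gave the GFP/RFP total-intensity ratio.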
HPGD inh conf = Confirmation qHTS Assay for Inhibitors of HPGD (15-Hydroxyprostaglandin Dehydrogenase). Potency, µM (highest dose often 57.1 µM), for inactives: at the top dose activity change, negative = inhibition, usual class: inhibitors. recombinant HPGD, NADH fluorescence, PGE2 substrate. shares compounds with HPGD inh. 90 compounds, 90% hits; calls by dose curve
Starred values were filed as active, the others as inactive; ? = inconclusive; / = no result shown; [ ] = another dose, or the depositor's remark. Rows were chosen to be rich in hits. Some 9% of all compounds tested hit in one or more screens of this group. Unless noted, calls follow the shape of the dose curve; as a rule, active = well fitted inhibition curve with a large enough effect (not every such curve was filed as active); inconclusive = small, poorly fitted or top-dose-only effect, or another doubt; inactive = no such curve, though single readings can be large or run the other way.

SMILES	IMPase Li cell	Luc counter	ALDH1A1 inh	HPGD inh	LMNA splice mod	others
C=CCC1C=CC(Oc2ccc(OC)cc2)C(COC(=O)c2ccc(Br)cc2)O1 (stereo not drawn)	/	/	-5%[13.5 µM]	/	/
C/C(=N/NC(=O)CNC(=O)c1ccccn1)c1ccccc1	6%	1%	14µM*	?	-2%
O=C(Nc1ccc(F)cc1)Nc1ccc(N2CCCC2)c(S(=O)(=O)Nc2ccccc2Cl)c1	14%	-2%	?	-18%	?
CCC(C)C(NC(C)=O)C(=O)NC(=O)NC(c1ccccc1)c1ccccc1 (stereo not drawn)	14%[38.3 µM]	-3%	7%	2%	-4%
O=C(CCc1ccc(Oc2cc([N+](=O)[O-])cc([N+](=O)[O-])c2)cc1)Nc1cccc(Cl)c1	21%	-3%	?	-10%	?	HPGD inh conf=-20%
O=c1c(Cc2ccc(Cl)cc2Cl)c(O)ccn1Cc1ccc(Cl)cc1	14%	1%	?	?	?
COc1ccc(CCNC(=O)C(=O)NCC(c2cccs2)S(=O)(=O)c2ccc(F)cc2)cc1 (stereo not drawn)	/	/	/	/	0%[46 µM]
Cc1ccc(CNC(=O)c2ccc(Cl)cc2[N+](=O)[O-])cc1	4%[38.3 µM]	0%	3%	0.2µM*	0%	HPGD inh conf=2µM*
Cc1ccccc1CSc1nc2ccccc2c(=O)[nH]1	12%	-3%	5%	1.6µM*	18%	HPGD inh conf=1µM*
FC(F)(F)c1ccccc1-c1nccc(-n2ccnc2)n1	13%	/	?	/	?
COc1ccc(-c2noc(-c3ccc4c(c3)OCO4)n2)cc1	?	-6%	?	?	-3%
Cc1ccc(S(=O)(=O)Nc2ccccc2-c2ccccc2NS(=O)(=O)c2ccc(C)cc2)cc1	2%[38.3 µM]	8%	-5%	-15%	?
CCOC(=O)Cc1csc(NC(=O)/C=C/c2ccc(OC)cc2)n1	4%	-9%	-9%	/	7%[46 µM]
Cc1ncoc1C(=O)N1CCCC(C(=O)c2ccc(Oc3ccccc3)cc2)C1 (stereo not drawn)	21%	/	2.8µM*	/	/
Cc1cc(S(=O)(=O)N2CCCOC2CNC(=O)C(=O)NCc2ccco2)ccc1F (stereo not drawn)	?	5%	10µM*	/	/
NC(=O)c1ccccc1-c1nc(-n2ccnc2)c2ccccc2n1	12%	/	9%	/	-21%
O=c1[nH]c(/C=C2\C=Nc3ccccc32)c(O)n1Cc1ccccc1F	18%	4%	13µM*	/	-8%[9.22 µM]
O=C(c1ccc2c(c1)OCO2)N1CCc2ccccc2C1	-14%[38.3 µM]	-9%	?	0.45µM*	22%	HPGD inh conf=0.71µM*
CSCC[C@H](NC(=O)OC(C)(C)C)c1nnc(SCC(=O)Nc2ccc(C)cc2C)o1	-5%[38.3 µM]	-5%	3%	-13%	0%
CC(C)(C)C1=CC=C(C(C)(C)C)C(=O)C1=O	/	/	1.6µM*	/	/
COC(=O)C1C(=O)c2c([nH]c(C(=O)OC3CCCC3C)c2C)CC1C (stereo not drawn)	14%[38.3 µM]	0%	13µM*	-5%	-15%
CCNc1ncc2nc(-c3cn(C)c4ccccc34)c(=O)n(Cc3cccc(OC)c3)c2n1	2%	/	?	/	?
Cc1ccc(-n2nnnc2CNC(=O)c2ccccc2S(C)(=O)=O)cc1C	/	/	/	/	17%[46 µM]
COc1ccc(-c2ccc(NS(=O)(=O)c3cc(C)c(C)cc3C)cc2)nn1	/	/	/	/	-22%[46 µM]
COc1cc(OC)c(NS(=O)(=O)c2cccc(C(=O)OCC(=O)NCC3CCCO3)c2)cc1Cl (stereo not drawn)	5%	0%	0%	/	6%[46 µM]
SMILES	IMPase Li cell	Luc counter	ALDH1A1 inh	HPGD inh	LMNA splice mod	others
CC(=O)c1cccc(NC(=O)c2ccc(S(=O)(=O)N3CCCCC3)cc2)c1	12%[38.3 µM]	4%	22µM*	-7%	-20%
Cc1ccc(S(=O)(=O)NCc2ccc(C(=O)N3CCc4ccccc4C3)cc2)cc1	9%	-1%	?	1.4µM*	?	HPGD inh conf=2.2µM*
Cc1ccccc1Oc1ccc(-c2nc(N)nc(N)n2)cc1	6%[38.3 µM]	-6%	?	25µM*	?
Cc1ccc(C(C[N+](=O)[O-])Sc2ccc(N)cc2)cc1 (stereo not drawn)	/	/	4µM*	/	/
CC1(C)OCC(CSC2=C(SCC3COC(C)(C)O3)C(=O)c3ncccc3C2=O)O1 (stereo not drawn)	49%	-8%	2.5µM*	3.5µM*	/
CN1CC(=O)N(CC(=O)Nc2cc(Cl)cc(Cl)c2)C1=O	2%	-1%	10µM*	/	?
O=C(CCc1ccc(Oc2cc([N+](=O)[O-])cc([N+](=O)[O-])c2)cc1)N1CCCCC1	-8%	15%	4.5µM*	0.045µM*	?	HPGD inh conf=0.22µM*
O=c1[nH]c2[nH]c(=S)[nH]c(=S)c2[nH]1	1%	-2%[7.66 µM]	?	3.5µM*	/
CC(=O)N1CCN(c2ccc(NC(=O)c3ccc(OCc4ccccc4)cc3)cc2)CC1	-4%	1%	-8%	/	/
CSc1nc2nc3c(cc2c(=O)n1-c1cccc(C)c1)COC(C)(C)C3	/	/	3.5µM*	/	/
O=C(c1ccc2c(c1)OCO2)N1CCCCC1	28%	2%	-6%	0.1µM*	/	HPGD inh conf=0.063µM*
CCC1CCCCN1C(=O)c1nn2cccnc2c1Cl (stereo not drawn)	5%[38.3 µM]	-4%	3%	-10%	-2%	HPGD inh conf=-15%
COC(=O)C/C=C\[C@H](C)[C@@H](OCc1ccccc1Br)C(C)C	/	/	1%[13.5 µM]	/	/
CCn1c(SCC(=O)NC2CCCCC2)nnc1-c1cc2cccc(OC)c2o1	-5%[38.3 µM]	-5%	?	20µM*	18%
CC1=NOC(=O)/C1=C\c1ccc(-c2cc(Cl)ccc2Cl)o1	?	11%	3.5µM*	1.4µM*	-4%	HPGD inh conf=0.45µM*
Fc1ccc(-n2c(Cc3ccccc3)nnc2SCc2nc(-c3cccs3)no2)cc1	33%[38.3 µM]	-2%	14µM*	-18%	-11%
COc1ccc(N2CCN(C(=O)c3ccc(NS(=O)(=O)c4cccc(F)c4)cc3)CC2)cc1	18%[38.3 µM]	4%	?	-14%	?
O=C1C(Nc2ccccc2)=C/C(=N/S(=O)(=O)c2cccs2)c2ccccc21	24%	?	?	-11%	?
Cc1ccc(C)c(S(=O)(=O)Nc2cc(SCC(=O)O)c(O)c3ccccc23)c1	13%	0%	25µM*	0.89µM*	?	HPGD inh conf=0.4µM*
CN(C)c1ncc2nc(-c3ccc(Cl)cc3)c(=O)n(-c3ccccc3)c2n1	2.8µM*	/	?	/	?
CC(=O)NC(CC(C)C)C(=O)NC(=O)NCc1ccccc1 (stereo not drawn)	1%[38.3 µM]	-1%	5µM*	-1%	15%
O=C(N/N=C1/CCSC1)c1cccc([N+](=O)[O-])c1	-4%	2%	?	-17%	0%
O=c1c2ccccc2sn1-c1ccccc1	31%[38.3 µM]	-20%	4.5µM*	0.56µM*	-12%	HPGD inh conf=0.45µM*
